PubChem BioAssay (NCI)
About 83,000 compounds went through this panel and 20% of them were active in at least one assay; those are over-represented in the sample as a whole.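 Each cell line was grown in a 96-well plate and treated with one concentration of compound for 48 hours. Values below 10 were considered active.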 A number with no mark means an inactive call. Calls of active or inactive are those of the source.

Legend:
Experiment in all cases: NCI-60 one-dose screen, 48 h (100 = growth as untreated, 0 = no growth, -100 = all killed)
Conditions in all cases: 10 µM unless noted
[1] = system: NCI-H23 lung
[2] = system: NCI-H226 lung
[3] = system: NCI-H322M lung
[4] = system: HOP-62 NSCLC
[5] = system: NCI-H460 lung
[6] = system: NCI-H522 lung
[7] = system: A549/ATCC NSCLC
[8] = system: 786-0 renal
[9] = system: COLO 205 colon
[10] = system: DU-145 prostate
[11] = system: MALME-3M melanoma
[12] = system: MDA-MB-231 breast
[13] = system: RXF 393 renal
[14] = system: SF-268 CNS
[15] = system: SF-295 CNS
[16] = system: SF-539 CNS
[17] = system: UACC-257 melanoma
[18] = system: M14 melanoma

Structure (SMILES)	growth [1]	growth [2]	growth [3] [%]	growth [4] [%]	growth [5] [%]	growth [6]	growth [7] [%]	growth [8] [%]	growth [9]	growth [10]	growth [11] [%]	growth [12]	growth [13]	growth [14] [%]	growth [15]	growth [16]	growth [17] [%]	growth [18]
Cc1ccc(C(=O)CC(=O)C(F)(F)C(F)(F)C(F)(F)F)s1	105%	103%	105	96.9	111	121%	104	97.2	119%	104%	98.7	92.1%	111%	101	103%	98.7%	105	103%
Cc1cc(-c2ccccc2)on1	106%	99.4%	90.5	92.9	112	97.9%	104	95.2	109%	111%	102	105%	119%	103	100%	88.8%	109	105%
COc1cc(C2C(C#N)=C(N)Oc3cc4c(cc32)OCO4)cc2c1OCO2 (configuration not stated)	8.48% (active)	0.662% (active)	44.8	28.2	12.4	5.81% (active)	25.3	31.1	-42.1% (active)	6.37% (active)	52.6	36.5%	-12.1% (active)	40.3	9.43% (active)	2.43% (active)	66.4	-2.77% (active)
COc1cc(-c2nc(-c3ccc(-c4nc5ccc(F)cc5[nH]4)cc3)no2)cc(OC)c1OC	30.4%	29.2%	90.7	26.5	43.2	18.2%	42.8	46.4	60.4%	68.5%	46	9.59% (active)	-3.77% (active)	35.8	22.5%	33.9%	80.1	43.6%
COc1cc(CN(c2ccc(C)cc2)C2OC(=O)c3ccccc32)cc(OC)c1OC (configuration not stated)	29%	20.1%	60.2	24.8	18.4	31.7%	30.5	28.9	-45.5% (active)	25%	63.4	64.6%	22.3%	34.1	16.8%	5.91% (active)	94.2	-10% (active)
O=C1CCCN1C(O)CCN(Cc1ccccc1)Cc1ccc(Cl)cc1 (configuration not stated)	103%	105%	95.5	104	105	93.3%	103	95.7	124%	110%	109	112%	123%	105	94.2%	114%	106	99.9%
COc1cccc(-c2nc3sccn3c2-c2ccnc(NCCN3CCCN(C)S3(=O)=O)n2)c1	104%	78.9%	91.4	111	69.5	95.9%	91.7	73.3	45.8%	74.2%	39.6	84.9%	74.6%	103	96.8%	92.5%	84.7	29.2%
Nc1ccc(C2=NNC(=O)Cc3cc4c(cc32)OCCO4)cc1Cl	20.9%	68.5%	61.1	46	10.6	11%	40.3	54.3	26.9%	67.5%	40.9	61.4%	49.9%	59.7	15.9%	49.4%	72.7	16.8%
CCOC(=O)c1cnc(SCC)nc1SC#N	94.6%	142%	103	121	115	31.8%	101	101	82.1%	103%	97.7	98.2%	173%	103	106%	89.2%	92.6	84.7%
